# Assay results published in publication PMC7862700, “An all-to-all approach to the identification of sequence-specific readers for epigenetic DNA modifications on cytosine”.
# Tests used:
# Assay in all cases: DAPPL (digital affinity profiling via proximity ligation, sequencing); 10 mM Tris-HCl pH 7.5, 50 mM NaCl, 1 mM DTT, 4% glycerol, room temperature, 30 min; GST-TFs on glutathione beads, 16-mer random dsDNA library, 0.1% formaldehyde crosslink after washing; high values mean tight binding
# FEV = biological target: T1, FEV (Homo sapiens, UniProt Q99581 1-238); details: protein: recombinant; tags: N-terminal GST; dsDNA, one strand shown
# T1 sequence: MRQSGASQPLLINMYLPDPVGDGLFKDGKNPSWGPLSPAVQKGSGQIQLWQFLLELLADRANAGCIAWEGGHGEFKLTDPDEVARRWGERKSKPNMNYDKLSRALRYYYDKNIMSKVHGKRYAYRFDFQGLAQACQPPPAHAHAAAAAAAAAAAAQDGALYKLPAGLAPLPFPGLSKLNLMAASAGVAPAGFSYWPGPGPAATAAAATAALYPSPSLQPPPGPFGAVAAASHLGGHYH
# In short: (§1)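 Human transcription factors fused to GST were expressed in yeast, captured on glutathione beads, given DNA barcodes and pooled with a GST-only negative control. Pools were incubated with 200 nmole of a 16-mer random double-stranded DNA library in Tris/NaCl/DTT/glycerol buffer at room temperature for 30 min. They were then washed, crosslinked with 0.1% formaldehyde, proximity-ligated (BsaI/T4 ligase, 1 h, 37 °C), PCR-amplified and sequenced on an Illumina NextSeq500. Binding signal is each 6-mer's read frequency for a factor divided by its frequency for the GST control.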
# ETV5 = ETV5 (Homo sapiens, UniProt P41161 1-510); details: protein: recombinant; tags: N-terminal GST; dsDNA, one strand shown
# Chain of ETV5 (P41161 whole entry): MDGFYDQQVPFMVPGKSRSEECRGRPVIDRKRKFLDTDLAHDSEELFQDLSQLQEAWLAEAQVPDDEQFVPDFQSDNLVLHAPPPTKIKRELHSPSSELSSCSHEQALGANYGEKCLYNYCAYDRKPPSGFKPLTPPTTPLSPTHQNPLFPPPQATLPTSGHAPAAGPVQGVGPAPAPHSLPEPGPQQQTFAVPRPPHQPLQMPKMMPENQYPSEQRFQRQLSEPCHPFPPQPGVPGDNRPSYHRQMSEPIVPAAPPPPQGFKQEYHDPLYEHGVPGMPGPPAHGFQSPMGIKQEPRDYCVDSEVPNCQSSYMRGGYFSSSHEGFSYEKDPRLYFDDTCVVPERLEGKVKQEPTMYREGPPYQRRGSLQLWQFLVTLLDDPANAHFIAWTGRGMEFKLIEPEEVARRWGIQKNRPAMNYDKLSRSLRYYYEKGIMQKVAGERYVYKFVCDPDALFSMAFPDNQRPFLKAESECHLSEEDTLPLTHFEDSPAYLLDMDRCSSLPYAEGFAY
# In short: as §1
# HSF1 = HSF1 (Homo sapiens, UniProt Q00613 1-529); details: protein: recombinant; tags: N-terminal GST; chain copies: 3; dsDNA, one strand shown
# Chain of HSF1 (Q00613 whole entry): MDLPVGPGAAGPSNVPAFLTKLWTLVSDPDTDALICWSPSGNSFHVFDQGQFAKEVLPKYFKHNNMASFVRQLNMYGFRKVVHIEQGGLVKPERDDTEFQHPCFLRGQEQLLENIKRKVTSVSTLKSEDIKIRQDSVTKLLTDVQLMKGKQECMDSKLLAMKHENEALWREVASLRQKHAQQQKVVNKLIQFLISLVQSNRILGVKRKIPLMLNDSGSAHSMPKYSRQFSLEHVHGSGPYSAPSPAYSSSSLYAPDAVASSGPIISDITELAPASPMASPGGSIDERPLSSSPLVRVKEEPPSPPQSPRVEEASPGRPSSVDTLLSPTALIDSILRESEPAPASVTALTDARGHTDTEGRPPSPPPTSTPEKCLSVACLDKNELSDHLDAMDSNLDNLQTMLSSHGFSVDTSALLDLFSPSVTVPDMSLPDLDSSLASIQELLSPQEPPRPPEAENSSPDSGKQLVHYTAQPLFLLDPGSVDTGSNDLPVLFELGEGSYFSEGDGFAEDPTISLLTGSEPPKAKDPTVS
# In short: as §1
# SPIC = biological target: T2, SPIC (Homo sapiens, UniProt Q8N5J4 1-248); details: protein: recombinant; tags: N-terminal GST; dsDNA, one strand shown
# T2 sequence: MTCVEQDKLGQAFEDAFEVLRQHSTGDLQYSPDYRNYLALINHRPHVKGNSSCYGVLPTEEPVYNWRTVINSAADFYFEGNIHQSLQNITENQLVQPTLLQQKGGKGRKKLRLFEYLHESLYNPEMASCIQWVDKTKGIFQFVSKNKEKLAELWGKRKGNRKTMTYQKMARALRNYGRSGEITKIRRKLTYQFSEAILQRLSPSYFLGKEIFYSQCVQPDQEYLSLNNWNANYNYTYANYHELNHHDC
# In short: as §1
# ELF4 = ELF4 (Homo sapiens, UniProt Q99607 1-663); details: protein: recombinant; tags: N-terminal GST; dsDNA, one strand shown
# Chain of ELF4 (Q99607 whole entry): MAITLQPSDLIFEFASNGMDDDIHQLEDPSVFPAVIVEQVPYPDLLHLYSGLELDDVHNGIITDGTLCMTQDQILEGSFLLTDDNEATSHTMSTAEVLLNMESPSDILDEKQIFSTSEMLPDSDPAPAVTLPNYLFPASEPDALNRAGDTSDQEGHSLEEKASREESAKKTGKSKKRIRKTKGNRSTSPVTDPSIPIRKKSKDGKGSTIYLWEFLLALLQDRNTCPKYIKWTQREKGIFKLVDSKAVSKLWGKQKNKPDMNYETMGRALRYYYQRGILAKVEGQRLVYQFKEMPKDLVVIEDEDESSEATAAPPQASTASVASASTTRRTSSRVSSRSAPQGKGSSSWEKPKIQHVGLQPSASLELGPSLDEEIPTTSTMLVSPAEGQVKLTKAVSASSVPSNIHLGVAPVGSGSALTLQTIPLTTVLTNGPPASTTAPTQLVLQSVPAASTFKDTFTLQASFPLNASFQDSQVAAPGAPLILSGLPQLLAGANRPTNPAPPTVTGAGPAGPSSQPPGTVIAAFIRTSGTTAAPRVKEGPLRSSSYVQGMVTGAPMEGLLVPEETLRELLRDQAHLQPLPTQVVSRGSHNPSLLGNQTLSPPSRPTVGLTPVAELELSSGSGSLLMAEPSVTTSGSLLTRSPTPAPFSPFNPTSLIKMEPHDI
# In short: as §1
# ELK4 = biological target: T3, ELK4 (Homo sapiens, UniProt P28324-2 1-405); details: protein: recombinant; tags: N-terminal GST; dsDNA, one strand shown
# T3 sequence: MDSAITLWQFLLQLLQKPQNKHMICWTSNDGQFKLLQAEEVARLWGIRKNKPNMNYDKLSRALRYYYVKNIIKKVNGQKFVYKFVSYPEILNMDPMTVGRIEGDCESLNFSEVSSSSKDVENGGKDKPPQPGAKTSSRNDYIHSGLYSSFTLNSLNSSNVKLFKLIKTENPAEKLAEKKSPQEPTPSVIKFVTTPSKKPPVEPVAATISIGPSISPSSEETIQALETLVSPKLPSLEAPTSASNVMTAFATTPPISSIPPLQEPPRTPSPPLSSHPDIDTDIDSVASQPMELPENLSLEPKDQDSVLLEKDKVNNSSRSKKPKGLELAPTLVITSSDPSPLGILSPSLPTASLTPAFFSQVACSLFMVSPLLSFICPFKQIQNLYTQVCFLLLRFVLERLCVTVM
# In short: as §1
# ETV2 = biological target: T4, ETV2 (Homo sapiens, UniProt O00321 1-342); details: protein: recombinant; tags: N-terminal GST; dsDNA, one strand shown
# T4 sequence: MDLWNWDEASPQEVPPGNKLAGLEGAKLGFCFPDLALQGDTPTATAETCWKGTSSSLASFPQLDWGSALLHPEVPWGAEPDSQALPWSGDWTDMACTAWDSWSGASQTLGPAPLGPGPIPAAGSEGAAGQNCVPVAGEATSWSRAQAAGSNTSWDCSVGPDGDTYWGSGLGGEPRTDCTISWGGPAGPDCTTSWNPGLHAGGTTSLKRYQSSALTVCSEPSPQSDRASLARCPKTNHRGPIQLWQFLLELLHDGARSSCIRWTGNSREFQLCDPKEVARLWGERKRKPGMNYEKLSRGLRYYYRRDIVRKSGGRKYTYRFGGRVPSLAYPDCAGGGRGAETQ
# In short: as §1
# ELF3 = biological target: T5, ELF3 (Homo sapiens, UniProt P78545 1-371); details: protein: recombinant; tags: N-terminal GST; dsDNA, one strand shown
# T5 sequence: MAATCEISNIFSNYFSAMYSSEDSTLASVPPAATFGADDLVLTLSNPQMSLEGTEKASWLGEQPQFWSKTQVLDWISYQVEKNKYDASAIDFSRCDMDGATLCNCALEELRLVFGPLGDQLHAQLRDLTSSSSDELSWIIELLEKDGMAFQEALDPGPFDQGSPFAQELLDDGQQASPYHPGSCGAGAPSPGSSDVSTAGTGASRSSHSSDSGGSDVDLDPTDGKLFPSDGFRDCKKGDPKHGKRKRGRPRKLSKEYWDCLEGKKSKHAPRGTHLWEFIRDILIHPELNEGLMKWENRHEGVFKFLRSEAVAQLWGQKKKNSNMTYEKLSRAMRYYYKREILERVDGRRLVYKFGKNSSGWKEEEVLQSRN
# In short: as §1
# CRX = CRX (Homo sapiens, UniProt O43186 1-299); details: protein: recombinant; tags: N-terminal GST; dsDNA, one strand shown
# Chain of CRX (O43186 whole entry): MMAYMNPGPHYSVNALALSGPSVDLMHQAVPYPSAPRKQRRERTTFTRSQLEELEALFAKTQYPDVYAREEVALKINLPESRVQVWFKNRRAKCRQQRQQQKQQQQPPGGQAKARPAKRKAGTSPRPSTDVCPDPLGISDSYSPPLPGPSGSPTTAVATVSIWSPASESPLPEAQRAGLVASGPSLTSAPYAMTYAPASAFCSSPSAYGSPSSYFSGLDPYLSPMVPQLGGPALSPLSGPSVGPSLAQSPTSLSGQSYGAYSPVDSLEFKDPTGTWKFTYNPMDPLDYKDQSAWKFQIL
# In short: as §1
# ETV1 = ETV1 (Homo sapiens, UniProt P50549 1-477); details: protein: recombinant; tags: N-terminal GST; dsDNA, one strand shown
# Chain of ETV1 (P50549 whole entry): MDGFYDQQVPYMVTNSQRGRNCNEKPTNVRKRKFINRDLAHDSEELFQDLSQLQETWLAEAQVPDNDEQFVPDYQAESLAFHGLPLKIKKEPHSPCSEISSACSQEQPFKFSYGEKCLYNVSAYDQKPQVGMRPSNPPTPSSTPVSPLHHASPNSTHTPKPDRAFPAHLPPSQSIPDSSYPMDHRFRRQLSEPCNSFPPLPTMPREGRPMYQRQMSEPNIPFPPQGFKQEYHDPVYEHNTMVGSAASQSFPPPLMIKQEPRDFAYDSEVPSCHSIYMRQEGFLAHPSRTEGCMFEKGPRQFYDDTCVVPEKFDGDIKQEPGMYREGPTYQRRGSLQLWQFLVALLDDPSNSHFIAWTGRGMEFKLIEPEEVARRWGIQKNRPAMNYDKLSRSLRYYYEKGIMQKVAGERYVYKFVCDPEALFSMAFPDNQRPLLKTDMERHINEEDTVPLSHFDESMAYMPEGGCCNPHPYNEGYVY
# In short: as §1
# ERF = biological target: T6, ERF (Homo sapiens, UniProt P50548 1-548); details: protein: recombinant; tags: N-terminal GST; dsDNA, one strand shown
# T6 sequence: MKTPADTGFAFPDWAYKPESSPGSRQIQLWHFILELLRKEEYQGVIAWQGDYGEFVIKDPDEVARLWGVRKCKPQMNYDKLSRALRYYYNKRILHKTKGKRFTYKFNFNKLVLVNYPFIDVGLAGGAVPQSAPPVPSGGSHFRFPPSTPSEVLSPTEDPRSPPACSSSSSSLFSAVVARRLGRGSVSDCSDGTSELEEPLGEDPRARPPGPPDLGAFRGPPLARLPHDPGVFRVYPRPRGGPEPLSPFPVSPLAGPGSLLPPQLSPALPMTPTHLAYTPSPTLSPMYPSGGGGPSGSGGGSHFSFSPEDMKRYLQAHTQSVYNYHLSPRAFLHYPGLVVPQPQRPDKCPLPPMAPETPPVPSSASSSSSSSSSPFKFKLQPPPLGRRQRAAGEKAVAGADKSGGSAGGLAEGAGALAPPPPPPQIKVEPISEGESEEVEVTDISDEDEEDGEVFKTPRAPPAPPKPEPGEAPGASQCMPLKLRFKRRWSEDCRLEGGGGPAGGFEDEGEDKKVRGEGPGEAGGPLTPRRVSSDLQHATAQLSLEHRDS
# In short: as §1
# ETV3L = biological target: T7, ETV3L (Homo sapiens, UniProt Q6ZN32 1-361); details: protein: recombinant; tags: N-terminal GST; dsDNA, one strand shown
# T7 sequence: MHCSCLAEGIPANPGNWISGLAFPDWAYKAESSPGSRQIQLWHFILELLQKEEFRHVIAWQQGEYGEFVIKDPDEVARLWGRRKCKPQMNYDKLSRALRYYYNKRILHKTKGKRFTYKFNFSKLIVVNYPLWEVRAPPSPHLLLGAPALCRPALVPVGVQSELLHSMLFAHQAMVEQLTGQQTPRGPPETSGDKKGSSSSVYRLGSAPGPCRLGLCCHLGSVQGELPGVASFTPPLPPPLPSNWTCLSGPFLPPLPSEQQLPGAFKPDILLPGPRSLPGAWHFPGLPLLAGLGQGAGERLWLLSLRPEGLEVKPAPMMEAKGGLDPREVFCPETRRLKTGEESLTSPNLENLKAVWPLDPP
# In short: as §1
# ETS2 = biological target: T8, ETS2 (Homo sapiens, UniProt P15036 1-469); details: protein: recombinant; tags: N-terminal GST; dsDNA, one strand shown
# T8 sequence: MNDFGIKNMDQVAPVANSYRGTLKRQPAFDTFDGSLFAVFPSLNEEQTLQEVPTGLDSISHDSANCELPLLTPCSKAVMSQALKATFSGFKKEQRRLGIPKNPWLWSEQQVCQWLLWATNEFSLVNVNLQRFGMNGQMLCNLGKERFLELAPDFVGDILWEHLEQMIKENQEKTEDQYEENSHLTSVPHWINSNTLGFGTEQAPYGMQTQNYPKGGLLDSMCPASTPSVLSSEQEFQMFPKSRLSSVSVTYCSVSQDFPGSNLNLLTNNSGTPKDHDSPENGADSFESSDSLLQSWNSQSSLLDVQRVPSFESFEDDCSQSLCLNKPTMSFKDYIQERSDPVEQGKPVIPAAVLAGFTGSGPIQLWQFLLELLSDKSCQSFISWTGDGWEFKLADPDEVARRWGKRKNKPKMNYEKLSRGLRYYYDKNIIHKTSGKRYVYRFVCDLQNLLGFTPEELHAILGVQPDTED
# In short: as §1
# SPDEF = biological target: T9, SPDEF (Homo sapiens, UniProt O95238 1-335); details: protein: recombinant; tags: N-terminal GST; dsDNA, one strand shown
# T9 sequence: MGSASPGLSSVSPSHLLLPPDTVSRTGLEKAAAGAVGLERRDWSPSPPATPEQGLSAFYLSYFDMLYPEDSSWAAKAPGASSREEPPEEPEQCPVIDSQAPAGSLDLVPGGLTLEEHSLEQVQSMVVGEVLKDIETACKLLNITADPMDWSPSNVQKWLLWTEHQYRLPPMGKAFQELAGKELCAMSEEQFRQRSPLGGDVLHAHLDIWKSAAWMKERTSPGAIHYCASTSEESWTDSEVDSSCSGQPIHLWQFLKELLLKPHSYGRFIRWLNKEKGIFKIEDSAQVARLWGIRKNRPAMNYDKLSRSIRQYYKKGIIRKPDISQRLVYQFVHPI
# In short: as §1
# ETV7 = biological target: T10, ETV7 (Homo sapiens, UniProt Q9Y603 1-341); details: protein: recombinant; tags: N-terminal GST; dsDNA, one strand shown
# T10 sequence: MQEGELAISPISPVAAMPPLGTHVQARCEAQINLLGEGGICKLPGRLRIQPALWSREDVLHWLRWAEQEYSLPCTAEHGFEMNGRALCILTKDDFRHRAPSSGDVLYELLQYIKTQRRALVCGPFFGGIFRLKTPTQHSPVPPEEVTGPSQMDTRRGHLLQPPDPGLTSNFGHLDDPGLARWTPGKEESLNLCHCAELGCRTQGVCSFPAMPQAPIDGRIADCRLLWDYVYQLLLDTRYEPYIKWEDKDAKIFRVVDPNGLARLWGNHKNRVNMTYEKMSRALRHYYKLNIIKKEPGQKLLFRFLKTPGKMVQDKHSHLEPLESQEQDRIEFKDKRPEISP
# In short: as §1
# ELF5 = biological target: T11, ELF5 (Homo sapiens, UniProt Q9UKW6-2 1-255); details: protein: recombinant; tags: N-terminal GST; dsDNA, one strand shown
# T11 sequence: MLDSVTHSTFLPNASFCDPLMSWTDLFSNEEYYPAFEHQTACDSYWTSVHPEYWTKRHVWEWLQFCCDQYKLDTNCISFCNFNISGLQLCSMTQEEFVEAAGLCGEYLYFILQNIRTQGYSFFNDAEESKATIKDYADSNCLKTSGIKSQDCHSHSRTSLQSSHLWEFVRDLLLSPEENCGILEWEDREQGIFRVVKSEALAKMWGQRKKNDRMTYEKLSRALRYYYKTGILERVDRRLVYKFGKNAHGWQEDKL
# In short: as §1
# ETV3 = biological target: T12, ETV3 (Homo sapiens, UniProt P41162-2 1-143); details: protein: recombinant; tags: N-terminal GST; dsDNA, one strand shown
# T12 sequence: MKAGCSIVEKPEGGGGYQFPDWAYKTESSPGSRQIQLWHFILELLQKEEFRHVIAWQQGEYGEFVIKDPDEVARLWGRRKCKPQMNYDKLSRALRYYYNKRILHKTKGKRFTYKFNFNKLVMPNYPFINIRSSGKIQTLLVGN
# In short: as §1
# ETV6 = ETV6 (Homo sapiens, UniProt P41212 1-452); details: protein: recombinant; tags: N-terminal GST; dsDNA, one strand shown
# Chain of ETV6 (P41212 whole entry): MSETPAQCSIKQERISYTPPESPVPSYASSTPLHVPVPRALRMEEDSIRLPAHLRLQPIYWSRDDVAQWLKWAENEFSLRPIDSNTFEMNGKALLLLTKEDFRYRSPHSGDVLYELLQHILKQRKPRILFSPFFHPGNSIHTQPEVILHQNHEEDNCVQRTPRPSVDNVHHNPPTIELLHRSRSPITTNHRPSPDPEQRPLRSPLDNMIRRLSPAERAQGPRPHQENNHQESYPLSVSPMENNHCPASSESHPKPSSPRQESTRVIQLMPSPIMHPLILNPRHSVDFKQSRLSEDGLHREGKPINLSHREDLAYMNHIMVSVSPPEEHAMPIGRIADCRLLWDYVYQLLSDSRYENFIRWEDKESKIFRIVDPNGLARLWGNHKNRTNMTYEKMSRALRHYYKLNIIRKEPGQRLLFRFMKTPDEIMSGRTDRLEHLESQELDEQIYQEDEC
# In short: as §1
sequence,measurement,setting,value
TTACGG,binding signal,FEV,"1.22 fold enrichment (6-mer frequency, TF over GST control)"
same,binding signal,ETV5,"1.27 fold enrichment (6-mer frequency, TF over GST control)"
same,binding signal,HSF1,"1.43 fold enrichment (6-mer frequency, TF over GST control)"
same,binding signal,SPIC,"1.26 fold enrichment (6-mer frequency, TF over GST control)"
same,binding signal,ELF4,"1.25 fold enrichment (6-mer frequency, TF over GST control)"
same,binding signal,ELK4,"1.19 fold enrichment (6-mer frequency, TF over GST control)"
same,binding signal,ETV2,"1.36 fold enrichment (6-mer frequency, TF over GST control)"
same,binding signal,ELF3,"1.35 fold enrichment (6-mer frequency, TF over GST control)"
same,binding signal,CRX,"1.86 fold enrichment (6-mer frequency, TF over GST control)"
same,binding signal,ETV1,"1.25 fold enrichment (6-mer frequency, TF over GST control)"
same,binding signal,ERF,"1.36 fold enrichment (6-mer frequency, TF over GST control)"
same,binding signal,ETV3L,"1.22 fold enrichment (6-mer frequency, TF over GST control)"
same,binding signal,ETS2,"1.43 fold enrichment (6-mer frequency, TF over GST control)"
same,binding signal,SPDEF,"1.32 fold enrichment (6-mer frequency, TF over GST control)"
same,binding signal,ETV7,"1.16 fold enrichment (6-mer frequency, TF over GST control)"
same,binding signal,ELF5,"1.32 fold enrichment (6-mer frequency, TF over GST control)"
same,binding signal,ETV3,"1.17 fold enrichment (6-mer frequency, TF over GST control)"
same,binding signal,ETV6,"1.26 fold enrichment (6-mer frequency, TF over GST control)"
